# Hits are enriched below; roughly 11% of the tested compounds scored in any of these assays.
# AMA1 RON2 block: inhibitors of Plasmodium falciparum AMA1-RON2 interaction | AlphaScreen AMA1-biotinylated RON2 peptide binding | Potency, µM (highest dose often 58.2 µM), for the others: at the top dose activity change, negative = inhibition, hits mostly inhibitors | 360,000 compounds, 0.2% hits;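 note: 0% = vehicle wells and -100% = peptide control; nearly all actives have a fitted effect of over 45% in size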
#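 AMA1 (3D7) with his tag at 25 nM final met compounds first, then biotinylated RON2 peptide at 25 nM; detection used donor plus acceptor beads, 10 µg/mL apiece, read by AlphaScreen after 30 min at room temperature.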
# HCV inhibitor: HCV inhibition; Potency, µM (series often up to 41.8 µM), for inactives: at the top dose activity change, negative = inhibition, usual class: inhibitors; AID 651820; 340,000 compounds, 3.4% hits; Huh7.5.1 HCVcc-Cre infection, luciferase reporter, 44 h
#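 Infectious HCVcc-Cre (~0.5 moi) was added to cells just after compound, with cells seeded 4 h earlier at 1,000 per well. Luciferase activity after 44 h culture reported infection; substrate was incubated 15 min at room temperature before reading.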
# AmpC inh detg: blocks E. coli AmpC beta-lactamase in detergent assay; 370,000 compounds, 0.041% hits; P00811; AmpC hydrolysis of nitrocefin, absorbance 480 nm, 0.01% Triton; Potency, µM (titrated, usually from 114 µM), for inactives: top-dose activity change, negative = inhibition, most hits filed as inhibitors;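 note: 0% = no-compound wells and -100% = no-enzyme wells; nearly all actives have a fitted effect of over 25% in size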
# Target sequence (P00811 whole entry, looked up): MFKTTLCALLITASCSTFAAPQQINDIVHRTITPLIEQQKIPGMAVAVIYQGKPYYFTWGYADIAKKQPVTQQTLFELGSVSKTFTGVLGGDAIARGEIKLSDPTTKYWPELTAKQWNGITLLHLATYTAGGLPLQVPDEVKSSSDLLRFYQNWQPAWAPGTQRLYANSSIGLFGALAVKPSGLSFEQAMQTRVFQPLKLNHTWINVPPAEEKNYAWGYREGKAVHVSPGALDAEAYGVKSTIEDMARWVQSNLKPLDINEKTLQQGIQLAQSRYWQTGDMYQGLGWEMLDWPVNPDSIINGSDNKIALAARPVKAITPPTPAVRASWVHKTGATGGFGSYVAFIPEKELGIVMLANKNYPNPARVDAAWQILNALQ
#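 AmpC (5.3 nM in the dispensed reagent) in 20 mM phosphate pH 7.0 with 0.01% (detergent screen) or 0.0001% Triton X-100 was preincubated with compounds for 15 min at room temperature. Nitrocefin was then added from an 800 uM solution, and hydrolysis was followed at 480 nm.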
# Pf growth 48h: P. falciparum growth inhibition at 48 hours (one generation). P. falciparum luciferase growth in erythrocytes, 48 h. Potency, µM (titrated, usually from 28.7 µM), inactives show at the top dose activity change, negative = inhibition, usual class: inhibitors. 310,000 compounds, 5.9% hits. AID 504832
#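 First compound was added to culture medium, then infected red cells at 0.1% parasitemia and 2% hematocrit (final). After incubation at 37 C under 5% CO2, luciferase detection reagent was dispensed and light output recorded.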
# Pf growth 96h: inhibits malaria parasite growth, 96 h | P. falciparum luciferase reporter growth, 96 h | Potency, µM (highest dose often 28.7 µM), without a hit: top-dose activity change, negative = inhibition, actives largely listed as inhibitors | 320,000 compounds, 6.9% hits | AID 504834
#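 Infected RBCs, 2% Hct / 0.05% parasitemia final; luciferase-reporter P. falciparum; cpd 96 h, 37 C, 5% CO2; luciferase detection reagent; luminescence.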
# AmpC no deterg: AmpC beta-lactamase inhibition without detergent | AmpC nitrocefin hydrolysis, absorbance 480 nm, 0.0001% Triton | Potency, µM (top dose mostly 57.1 µM), inactives show at the top dose activity change, negative = inhibition, actives largely listed as inhibitors | 330,000 compounds, 0.52% hits;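 note: plate controls were no compound for no effect and no enzyme for full effect; nearly all actives have a fitted effect of over 20% in size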
#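 AmpC (5.3 nM in the dispensed reagent) in 20 mM phosphate pH 7.0 with 0.01% (detergent screen) or 0.0001% Triton X-100 was preincubated with compounds for 15 min at room temperature. Nitrocefin was then added from an 800 uM solution, and hydrolysis was followed at 480 nm.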
# Numbers without * were called inactive; ? = inconclusive; nt = no result given; [ ] = dose if it differs, or a comment. Calls come from the whole dose curve; as a rule, active = well fitted curve in the direction sought with a large enough effect; inconclusive = small, poorly fitted or top-dose-only effect, or another doubt; inactive = no such curve, though single readings can be large; an effect the other way counts as inactive or inconclusive. Unless noted, % is set by controls: 0 for no effect and ±100 for the full control effect; potency is the fitted concentration of half-maximal effect.
SMILES,AMA1 RON2 block,HCV inhibitor,AmpC inh detg,Pf growth 48h,Pf growth 96h,AmpC no deterg
CCc1nn(CC(=O)N2CCN(c3cccc(C(F)(F)F)c3)CC2)c(=O)c2cccn12,nt,nt,3%,nt,nt,nt
O=C(CNC(=O)c1cccc(Br)c1)N/N=C/c1ccc[nH]1,8%,3.2µM*,?,448%,41%[1.15 µM],-18%
CC(CCc1ccccc1)NC(=O)N1CCOCC1 (stereo unspecified),2%,16%,-9%,-6%,10µM*,-13%
O=C(NC1CCCCCC1)c1ccc(CS(=O)c2cccc(Cl)c2)o1 (stereo unspecified),nt,nt,3%,nt,nt,nt
CCCOC(=O)c1ccc(Oc2coc3c(CN(CC)CC)c(O)ccc3c2=O)cc1,-2%,?,-10%,?,12µM*,-43%
COc1ccc([C@H]2/C=C\CN(C(=O)C3CCCC3)[C@@H](C)C(=O)N2Cc2ccc(F)cc2)cc1,-2%,?,nt,nt,nt,nt
COc1ccc(NC(=O)CN(C)CC(=O)Nc2sc3c(c2C(N)=O)CCC3)cc1,56%,?,-15%,?,?,-7%
Cc1ccc(NC(=O)CN(C)C(=O)c2cccnc2Nc2cccc(C(F)(F)F)c2)cc1,-14%,?,1%,?,9.3µM*,45%
CCOc1cccc(-c2nnc3sc(C4CCCCC4)nn23)c1,-3%,-18%,?,9.3µM*,10µM*,19%
Cc1cccc(N2CCN(C(=O)C3CCCN(S(=O)(=O)c4ccc5c(c4)oc(=O)n5C)C3)CC2)c1C (stereo unspecified),nt,nt,-3%,nt,nt,nt
CC(=O)NCCOC(=O)Nc1cccnc1,-11%,35%,4%,1.9µM*,24%,-11%
[O-][n+]1onc2c1CCC(=N/O)/C2=N\Nc1ccccc1,nt,nt,-5%,7.4µM*,4.7µM*,-54%
CC[C@@H]1OC(=O)[C@H](C)[C@H](O[C@@H]2C[C@](C)(OC)[C@H](O)[C@H](C)O2)[C@H](C)[C@H](O[C@@H]2O[C@@H](C)C[C@@H](N(C)C)[C@@H]2O)[C@](C)(O)C[C@H](C)C(=NOCOCCOC)[C@H](C)[C@H](O)[C@]1(C)O,nt,nt,nt,-5%[12.8 µM],1.6µM*,nt
CCc1ccc(NC(=O)C2CCC(CNS(=O)(=O)c3ccc4c(c3)C(C)(C)C(=O)N4C)CC2)cc1 (stereo unspecified),nt,nt,7%,nt,nt,nt
COc1cc(C(=O)N/C(=C\c2cn(S(=O)(=O)N(C)C)c3ccccc23)C(=O)NCCCO)cc(OC)c1OC,-23%,-16%,4%,?,8.3µM*,219%
Cc1ccc(C(=O)OCC(=O)N2c3ccccc3NC(=O)C2(C)C)cc1S(=O)(=O)N1CCCCC1,-27%,?,nt,nt,nt,-19%
CCc1ccc(CN2CCN(Cc3ccc(SC)cc3)CC2)cc1,13µM*,10µM*,-13%,?,9%,33%
COc1ccc(-c2c(C(F)(F)F)oc3cc(OCC(=O)Nc4ccccc4C(F)(F)F)ccc3c2=O)cc1OC,10%,4%[0.335 µM],?,?,?,-2%
Cc1nc(-c2ccccc2)sc1-c1ccc(SCC(=O)NCc2ccc(F)cc2)nn1,nt,nt,-1%,nt,nt,nt
CCCCNC(=O)CSc1nc2ccccc2c(=O)n1CC1COc2ccccc2O1 (stereo unspecified),-4%,2.8µM*,-14%,?,?,-16%
C#CCOCCOCCOCCNc1nc(N2CCN(C(=O)CCCCCCCCCCNC(=O)[C@H]([C@@H](C)CC)n3cc(CCCCN=C(N)N)nn3)CC2)nc(N2CCN(C(=O)CCCCCCCCCCNC(=O)[C@H](CCCCN)n3cc(C)nn3)CC2)n1,?,?,9%,3.7µM*,4.7µM*,315%
CC(=O)c1cccc(Nc2ncnc3c2cnn3-c2cccc(Cl)c2)c1,nt,nt,6%,nt,nt,nt

# High-throughput results as filed in PubChem BioAssay.
